This is an account of results in PubChem BioAssay (Tox21).

Values joined by “and” are separate entries in the source; they are usually repeats but may differ in a detail not shown here. Equal values may be shown once. Inconclusive results are not listed. More than one record can exist for a structure, and the calls need not agree. Active and inactive are the calls of the source. Calls follow the shape of the dose curve; as a rule, active = well fitted curve in the direction sought with a large enough effect in the repeat runs; inconclusive = weak or mixed curves; inactive = no such curve, though single readings can be large; an effect the other way counts as inactive or inconclusive.

A short description of test [1]: A CellTox Green Cytotoxicity Assay to monitor cytotoxicity in HEK293 cells - 40 hour (AID 1224871). Also: nearly all actives have a fitted effect of over 45% in size. Also: potency is read from the fitted curve at half-maximal effect. The method in brief:
(§1)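 HEK293 cells, 600/well, were preincubated 5 hours and then exposed to compounds at 37 C for up to 40 hours. A cell-impermeant cyanine dye staining dead-cell DNA was read by fluorescence at 0, 8, 16, 24, 32 and 40 h time points.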

Test [2] in a line: qHTS RealTime-Glo MT Cell Viability Assay in HEK293 cells - 16 hour (AID 1224872). Also: nearly all actives have a fitted effect of over 50% in size. Also: potency is read from the fitted curve at half-maximal effect. The method in brief:
(§2)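 Reads taken at 0, 8, 16, 24, 32 and 40 h from the same wells. HEK293 cells (600/well) carried RealTime-Glo reagents from seeding, with compound added after a 5 h settle at 37 C.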
On the technique in general: Quantitative high-throughput screening tests each substance at several concentrations.

Test [3] in a line: qHTS RealTime-Glo MT Cell Viability Assay in HepG2 cells - 8 hour (AID 1224873). Also: nearly all actives have a fitted effect of over 55% in size. The essentials:
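HepG2 cells (600/well) mixed with RealTime-Glo MT reagent, settled 5 h at 37 C/5% CO2 before compound addition. Nonlytic NanoLuc luminescence from viable-cell prosubstrate reduction read repeatedly during 40 h treatment at 37 C.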

Test [4] in a line: qHTS RealTime-Glo MT Cell Viability Assay in HEK293 cells - 40 hour (AID 1224874). Also: nearly all actives have a fitted effect of over 50% in size. Also: potency is read from the fitted curve at half-maximal effect. The settings on record: RealTime-Glo luminescence; max response: stronger effect = lower value. The essentials:
(§3)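 600 cells/well were plated with the nonlytic NanoLuc/prosubstrate reagent, pre-incubated 5 h, then given 23 nL of compound in DMSO. Incubation at 37 C for 40 h, with luminescence from viable-cell-reduced substrate read repeatedly from 0 h.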

A short description of test [5]: A CellTox Green Cytotoxicity Assay to monitor cytotoxicity in HEK293 cells - 24 hour (AID 1224875). Also: series mostly up to about 77 µM; nearly all actives have a fitted effect of over 45% in size. The method in brief:
as §1

A short description of test [6]: A CellTox Green Cytotoxicity Assay to monitor cytotoxicity in HepG2 cells - 16 hour (AID 1224876). Also: nearly all actives have a fitted effect of over 45% in size. The essentials:
(§4)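 HepG2 cells, 600/well, preincubated 5 h with CellTox Green dye, then exposed to Tox21 compounds in DMSO at 37 C for up to 40 h. Dead-cell DNA fluorescence read at the indicated time point.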

A short description of test [7]: qHTS RealTime-Glo MT Cell Viability Assay in HepG2 cells - 32 hour (AID 1224877). Also: nearly all actives have a fitted effect of over 55% in size. The essentials: (§5)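 HepG2 suspension premixed with RealTime-Glo reagents is plated at 600 cells per well and left 5 h at 37 C/5% CO2. Compounds in DMSO then go in, and bioluminescence reflecting viable cell number is recorded over 40 h.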
Test [8] is described as follows: A CellTox Green Cytotoxicity Assay to monitor cytotoxicity in HepG2 cells - 24 hour (AID 1224878). Also: nearly all actives have a fitted effect of over 45% in size. The essentials: as §4
The nature of test [9]: qHTS RealTime-Glo MT Cell Viability Assay in HEK293 cells - 0 hour (AID 1224880). Also: nearly all actives have a fitted effect of over 45% in size. Also: potency is read from the fitted curve at half-maximal effect. The essentials: as §3
A short description of test [10]: A CellTox Green Cytotoxicity Assay to monitor cytotoxicity in HEK293 cells - 32 hour (AID 1224881). Also: nearly all actives have a fitted effect of over 40% in size. Also: potency is read from the fitted curve at half-maximal effect. The method in brief:
as §1

The nature of test [11]: A CellTox Green Cytotoxicity Assay to monitor cytotoxicity in HepG2 cells - 0 hour (AID 1224882). Also: nearly all actives have a fitted effect of over 35% in size. The essentials:
as §4

Test [12] can be described thus: A CellTox Green Cytotoxicity Assay to monitor cytotoxicity in HepG2 cells - 32 hour (AID 1224883). Also: nearly all actives have a fitted effect of over 50% in size. Also: potency is read from the fitted curve at half-maximal effect. The method in brief: as §4
Test [13] is described as follows: A CellTox Green Cytotoxicity Assay to monitor cytotoxicity in HEK293 cells - 8 hour (AID 1224884). Also: nearly all actives have a fitted effect of over 35% in size. The method in brief:
as §1

Test [14] can be described thus: qHTS RealTime-Glo MT Cell Viability Assay in HepG2 cells - 16 hour (AID 1224885). Also: nearly all actives have a fitted effect of over 50% in size. The essentials:
as §5

The nature of test [15]: qHTS RealTime-Glo MT Cell Viability Assay in HEK293 cells - 24 hour (AID 1224886). Also: nearly all actives have a fitted effect of over 50% in size. Also: potency is read from the fitted curve at half-maximal effect. The method in brief: as §2
Test [16] is described as follows: qHTS RealTime-Glo MT Cell Viability Assay in HEK293 cells - 8 hour (AID 1224887). Also: nearly all actives have a fitted effect of over 50% in size. Also: potency is read from the fitted curve at half-maximal effect. The method in brief:
as §3

Test [17] is described as follows: A CellTox Green Cytotoxicity Assay to monitor cytotoxicity in HEK293 cells - 16 hour (AID 1224888). Also: nearly all actives have a fitted effect of over 35% in size. The essentials:
as §1

Test [18] is described as follows: qHTS RealTime-Glo MT Cell Viability Assay in HepG2 cells - 0 hour (AID 1224889). Also: nearly all actives have a fitted effect of over 50% in size. Also: potency is read from the fitted curve at half-maximal effect. The essentials: as §5
Test [19] is described as follows: A CellTox Green Cytotoxicity Assay to monitor cytotoxicity in HepG2 cells - 8 hour (AID 1224890). Also: nearly all actives have a fitted effect of over 45% in size. The essentials:
as §4

Test [20] is described as follows: A CellTox Green Cytotoxicity Assay to monitor cytotoxicity in HepG2 cells - 40 hour (AID 1224879). Also: nearly all actives have a fitted effect of over 40% in size. Also: potency is read from the fitted curve at half-maximal effect. The essentials:
as §4
% is scaled to controls: 0 for no effect and ±100 for the full control effect.

Take `CCCCCC1C(=O)CCC1CC(=O)OC` (stereo not drawn): the Potency result in test [1], in [2], in test [3], in test [5], in [6] and in test [7] was “inactive” throughout. The Potency result in test [8], in [9], in test [10], in [11], in test [12] and in test [13] was “inactive” each time. The Potency result in [14], in test [15], in test [16], in test [17], in test [18] and in test [19] was “inactive” each time. For the same compound, the max response in test [4] was 0.863% (inactive) and -10.7% (inactive).

For the compound `O=S1(=O)CCCO1`, the Potency result in test [1], in test [2], in test [3], in test [5], in test [6] and in test [7] was “inactive” throughout. The Potency result in test [8], in [20], in test [9], in test [10], in [11] and in [12] was “inactive” in each case. Moreover, the Potency entry in test [13], in test [14], in test [15], in test [16], in test [17] and in test [18] was “inactive” in each case. Further, the Potency result in [19] was “inactive”. Moreover, the max response in test [4] is 5.89% (inactive) and 10.2% (inactive).

Regarding `CC/C=C\C/C=C\C/C=C\CCCCCCCC(=O)O`, the Potency result in [1], in test [2], in test [3], in test [5], in [6] and in test [7] was “inactive” each time. Further, the Potency result in [8], in test [20], in test [10], in test [11], in test [12] and in test [13] was “inactive” throughout. The Potency result in test [14], in test [15], in [16], in [17], in [18] and in test [19] was “inactive” throughout. For the same compound, in [4], the max response was -5.49% (inactive) and 15.2% (inactive).

As to `Cc1ccc([N+](=O)[O-])c(C)c1`, the Potency was 24.6 µM (active) and inactive in [1]; 38.9 µM (active) and inactive in [2]; 38.9 µM (active) in test [4]; 17.4 µM (active) and inactive in test [20]; 30.9 µM (active) and inactive in test [10]; 17.4 µM (active) and inactive in [12]. The Potency in [15] is 38.9 µM (active) and inactive. Also, the Potency result in test [3], in test [5], in test [6], in test [7], in [8] and in [9] was “inactive” each time. Besides, the Potency entry in test [11], in [14], in test [16], in test [17], in test [18] and in [19] was “inactive” each time. The max response in test [4] is -10.8% (inactive).

As to `c1ccc2c(c1)ccc1cc3c(ccc4ccccc43)cc12`, the Potency entry in test [1], in [2], in test [3], in test [5], in [6] and in test [7] was “inactive” in each case. The Potency result in test [8], in test [9], in test [10], in [11], in test [12] and in test [14] was “inactive” throughout. The Potency entry in test [15], in test [16], in [17], in test [18] and in test [19] was “inactive” each time. Also, in [4], the max response is 16% (inactive) and 7.61% (inactive). For the same compound, the Potency in test [20] is 4.32 µM (active) and 1.22 µM (active).

As for `CC(=O)O[C@]1(C(C)=O)CC[C@H]2[C@@H]3C=C(Cl)C4=CC(=O)CC[C@]4(C)[C@H]3CC[C@@]21C`, the Potency result in test [1], in [3], in test [5], in test [6], in test [7] and in [8] was “inactive” throughout. For the same compound, the Potency entry in test [20], in test [10], in test [11], in test [12], in test [14] and in test [16] was “inactive” in each case. Also, the Potency entry in test [17] and in [19] was “inactive” each time. Further, the Potency in test [2] was 21.8 µM (active); in test [4] it was 21.8 µM (active) and 10.7 µM (active); in test [9] it was 2.18 µM (active) and 1.69 µM (active); in test [18], 346 nM (active) and 477 nM (active).

On to `CC(=O)[C@@]1(O)CC[C@H]2[C@@H]3C[C@H](C)C4=CC(=O)C=C[C@]4(C)[C@@]3(F)[C@@H](O)C[C@@]21C`, for which the Potency result in test [1], in test [3], in [5], in test [6], in [7] and in test [8] was “inactive” each time. In addition, the Potency entry in test [20], in test [10], in [11], in test [12], in [14] and in test [16] was “inactive” each time. The Potency result in [17] and in [19] was “inactive” in each case. The Potency was 38.9 µM (active) and inactive in test [2]; 19.5 µM (active) in test [4]; 5.49 µM (active) and 3.01 µM (active) in [9]; 27.5 µM (active) and inactive in [15]; 347 nM (active) and 1.34 µM (active) in [18]. The max response in test [4] was -3.14% (inactive).

Turning to `COCCOCCOCCO`, the Potency result in test [1], in test [2], in test [3], in test [5], in test [6] and in test [7] was “inactive” throughout. For the same compound, the Potency result in test [8], in test [20], in [9], in test [10], in test [11] and in [12] was “inactive” in each case. For the same compound, the Potency result in test [14], in [16], in test [17], in test [18] and in [19] was “inactive” throughout. In addition, in test [4], the max response is 4.57% (inactive) and 6.41% (inactive).

In the case of `CCOC(=O)C(C)Oc1ccc(Oc2cnc3cc(Cl)ccc3n2)cc1` (stereo not drawn), the Potency entry in test [1] is “inactive and 1.29 µM (active)”; in test [2], 20 µM (active) and 20.5 µM (active); in test [4] it was 44.7 µM (active); in test [16], 14.1 µM (active) and 16.3 µM (active). Moreover, the Potency entry in test [3], in [5], in [6], in [7], in [8] and in [9] was “inactive” in each case. In addition, the Potency result in test [10], in test [11], in [12], in test [13], in test [14] and in [17] was “inactive” each time. Also, the Potency entry in test [18] and in test [19] was “inactive” in each case. The max response in test [4] is -24.7% (inactive).

Take `O=C(O)CCCC(=O)O`: the Potency result in test [1], in [2], in [3], in test [5], in test [6] and in test [7] was “inactive” in each case. In addition, the Potency entry in test [8], in [9], in [10], in test [11], in test [12] and in [13] was “inactive” each time. For the same compound, the Potency result in [14], in test [15], in test [16], in test [17], in [18] and in test [19] was “inactive” throughout. For the same compound, in test [4], the max response is -2.98% (inactive) and 4.62% (inactive).

For `CN(C)C`, the Potency entry in test [1], in test [2], in [3], in [5], in [6] and in test [7] was “inactive” throughout. Besides, the Potency result in test [8], in [20], in [10], in test [11], in [12] and in test [13] was “inactive” each time. Besides, the Potency entry in [14], in test [16], in [17], in test [18] and in test [19] was “inactive” in each case. In addition, in [4], the max response was 3.08% (inactive) and -9.36% (inactive).

Take `CC(C)=CCO`: the Potency result in test [1], in test [2], in [3], in test [5], in test [6] and in test [7] was “inactive” in each case. For the same compound, the Potency result in test [8], in [9], in [10], in test [11], in test [12] and in test [13] was “inactive” each time. Further, the Potency result in [14], in [15], in [16], in [17], in [18] and in [19] was “inactive” each time. Besides, the max response in [4] was 4.01% (inactive) and 0.683% (inactive).
